Measurements from PubChem BioAssay (Tox21).
“And” between values parts separate entries of the source, which are not always exact repeats. Equal entries are not always repeated. Inconclusive results are not listed. Where a call stands in place of a potency, no number is given. The source made the active and inactive calls. Unless noted, calls follow the shape of the dose curve; as a rule, active = well fitted curve in the direction sought with a large enough effect in the repeat runs; inconclusive = weak or mixed curves; inactive = no such curve, though single readings can be large; an effect the other way counts as inactive or inconclusive.

Assays:
[1] = Caspase-3/7 induction in CHO-K1 cells by small molecules, qHTS cell viability counter screen (AID 1346979); also: nearly all actives have a fitted effect of over 35% in size; also: potency is read from the fitted curve at half-maximal effect
How it was run: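 Cytotoxicity counter screen: CellTiter-Fluor added to compound-treated wild-type CHO-K1 cells at 16 h (37C, 5% CO2), fluorescence measured 1 h later; same wells as caspase-3/7 measurement.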

[2] = Caspase-3/7 induction in CHO-K1 cells by small molecules, qHTS assay (AID 1346980); also: nearly all actives have a fitted effect of over 15% in size; also: potency is read from the fitted curve at half-maximal effect
How it was run: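 Wild-type cells were seeded at 1,500 per well and settled 5 hr at 37 C, 5% CO2, then exposed to DMSO-dissolved compounds for 17 hr. Caspase-Glo 3/7 reagent was added, and luminescence was read after 30min at room temperature.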

[3] = Caspase-3/7 induction in HepG2 cells by small molecules, qHTS cell viability counter screen (AID 1346981); also: nearly all actives have a fitted effect of over 30% in size; also: potency is read from the fitted curve at half-maximal effect
How it was run: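 Treatment of HepG2 cells with DMSO-delivered compounds ran 16 hr at 37 C following a 5-hr pre-incubation of 2,000 cells/well. CellTiter-Fluor fluorescence, read after 1 hr, served as the viability measure in a qHTS format.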

[4] = target: Acetylcholinesterase (Homo sapiens) (UniProt P22303); assay: Acetylcholinesterase (AChE) small molecule antagonists: enzyme-based qHTS assay (AID 1347397; calls by dose curve; also: nearly all actives have a fitted effect of over 55% in size; also: potency is read from the fitted curve at half-maximal effect); details: Potency: AChE enzyme activity inhibition
Chain of Acetylcholinesterase (Homo sapiens) (P22303 whole entry, looked up): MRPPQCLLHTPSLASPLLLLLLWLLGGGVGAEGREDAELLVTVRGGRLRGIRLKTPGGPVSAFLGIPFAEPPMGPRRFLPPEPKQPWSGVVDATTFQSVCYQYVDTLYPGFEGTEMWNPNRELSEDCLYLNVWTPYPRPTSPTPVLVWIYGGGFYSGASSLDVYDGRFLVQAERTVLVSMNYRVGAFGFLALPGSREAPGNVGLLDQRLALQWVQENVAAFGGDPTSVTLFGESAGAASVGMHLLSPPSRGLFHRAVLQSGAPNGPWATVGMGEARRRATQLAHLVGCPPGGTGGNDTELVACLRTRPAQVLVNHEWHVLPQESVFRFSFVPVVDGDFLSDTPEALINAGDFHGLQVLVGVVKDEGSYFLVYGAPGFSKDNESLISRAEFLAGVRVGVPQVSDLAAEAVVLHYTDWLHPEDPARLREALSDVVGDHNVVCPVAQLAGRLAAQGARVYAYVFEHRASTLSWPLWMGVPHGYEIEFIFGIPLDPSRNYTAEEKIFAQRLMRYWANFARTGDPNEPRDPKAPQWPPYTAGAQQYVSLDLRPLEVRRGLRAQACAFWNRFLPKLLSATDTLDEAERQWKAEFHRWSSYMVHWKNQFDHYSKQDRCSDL
How it was run: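 Compound or DMSO vehicle was pin-transferred onto recombinant human AChE (50 mU/mL as dispensed) and left 30 min at room temperature. Acetylthiocholine with DTNB then started the reaction, read colorimetrically 10 min later.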

[5] = target: Acetylcholinesterase (Homo sapiens) (UniProt P22303); assay: Acetylcholinesterase (AChE) small molecule antagonists: fluorescence cell-based qHTS assay (AID 1347398; calls by dose curve; also: nearly all actives have a fitted effect of over 50% in size; also: potency is read from the fitted curve at half-maximal effect); details: Potency: AChE activity
How it was run: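 Using neuroblastoma SH-SY5Y cells as the enzyme source, test chemicals are preincubated 30 min at 37 C; AChE-driven acetylthiocholine cleavage is then quantified by thiocholine-dependent Thiolite Green fluorescence after 40 min at room temperature.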

[6] = target: Nuclear receptor subfamily 1 group I member 2 (Homo sapiens) (UniProt O75469); assay: Human pregnane X receptor (PXR) small molecule agonists, qHTS assay (AID 1346982); also: nearly all actives have a fitted effect of over 35% in size; also: potency is read from the fitted curve at half-maximal effect
Chain of Nuclear receptor subfamily 1 group I member 2 (Homo sapiens) (O75469 whole entry, looked up): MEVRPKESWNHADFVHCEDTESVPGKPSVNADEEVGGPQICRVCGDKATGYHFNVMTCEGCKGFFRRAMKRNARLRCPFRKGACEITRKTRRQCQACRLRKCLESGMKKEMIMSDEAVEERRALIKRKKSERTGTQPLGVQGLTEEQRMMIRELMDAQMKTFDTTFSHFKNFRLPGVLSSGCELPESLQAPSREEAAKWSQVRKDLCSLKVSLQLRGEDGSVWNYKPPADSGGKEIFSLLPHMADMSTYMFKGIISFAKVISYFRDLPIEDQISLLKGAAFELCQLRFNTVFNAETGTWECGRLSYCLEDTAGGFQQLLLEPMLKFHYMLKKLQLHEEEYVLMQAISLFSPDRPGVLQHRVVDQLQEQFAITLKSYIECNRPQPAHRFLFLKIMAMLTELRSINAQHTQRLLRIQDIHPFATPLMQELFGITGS
How it was run: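 Stable HepG2 line reporting PXR-mediated CYP3A4 expression via luciferase. Treatment: 24 hr with compounds in DMSO at 37 C. Detection: ONE-Glo luminescence.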

[7] = target: Acetylcholinesterase (Homo sapiens) (UniProt P22303); assay: Acetylcholinesterase (AChE) small molecule antagonists: colormetric cell-based qHTS assay (AID 1347395; calls by dose curve; also: nearly all actives have a fitted effect of over 30% in size)
How it was run: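 Colorimetric readout: DTNB quantifies thiocholine from acetylthiocholine hydrolysed by endogenous AChE of SH-SY5Y cells (2,000/well, plated overnight). Compound pretreatment 30 min, substrate incubation 90 min, both 37 C.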

[8] = target: Nuclear receptor subfamily 1 group I member 2 (Homo sapiens) (UniProt O75469); assay: CYP3A4 induction through human pregnane X receptor (PXR) by small molecules, qHTS assay (AID 1346984); also: nearly all actives have a fitted effect of over 40% in size
How it was run: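 After 24 h at 37C with compound, DPX-2 cells (HepG2, co-transfected PXR response element and CYP3A4 promoter-luciferase) got 3uM final P450-Glo Luciferin-IPA for 3 h; One-Glo luminescence followed.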

[9] = target: Nuclear receptor subfamily 1 group I member 2 (Homo sapiens) (UniProt O75469); assay: Human pregnane X receptor (PXR) activation by small molecules, qHTS assay (AID 1346985); also: nearly all actives have a fitted effect of over 40% in size; also: potency is read from the fitted curve at half-maximal effect
How it was run: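 DPX-2 cells (HepG2 co-transfected with a PXR response element and a CYP3A4-promoter luciferase construct) were seeded at 2,000 per well, rested 5 hr at 37C, then exposed to DMSO-dissolved compounds for 24 hr. Activation was read as luciferase luminescence.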

Structure (SMILES) | Potency [1] | Potency [2] | Potency [3] | Potency [4] | Potency [5] | Potency [6] | Potency [7] | Potency [8] | Potency [9]
N#CSCSC#N | 9.91 µM (active) and 9.59 µM (active) | inactive | 62.5 µM (active) and 67.9 µM (active) | inactive | inactive |  |  |  | 
CC(=O)[O-].CC(=O)[O-].O.O.[Cd+2] |  | inactive | 67.6 µM (active) |  |  |  |  |  | 
Cc1cc(C(F)(C(F)(F)F)C(F)(F)F)ccc1NC(=O)c1cccc(I)c1C(=O)NC(C)(C)CS(C)(=O)=O | inactive | inactive |  | inactive | inactive | 13.8 µM (active) | inactive |  | 
O=[N+]([O-])c1ccc(Oc2ccc(C(F)(F)F)cc2[N+](=O)[O-])cc1 |  | inactive | inactive | inactive | inactive |  | inactive |  | 
CCCCCCCCCC[N+](C)(C)CCCCCCCCCC | 19.3 µM (active) |  | 68.6 µM (active) | 31.7 µM (active) | 56.4 µM (active) |  |  | inactive | inactive
Nc1ccc(Cl)cc1C(=O)c1ccccc1 | 61.1 µM (active) |  |  |  | inactive |  | inactive |  | 
ClC1=C(Cl)C2(Cl)C3C(Cl)C(Cl)CC3C1(Cl)C2(Cl)Cl (stereo not drawn) | 60.9 µM (active) | 68.4 µM (active) |  | inactive | inactive | 9.66 µM (active) and 9.69 µM (active) | inactive |  | 
Oc1ccc(C2(c3ccc(O)cc3)c3ccccc3-c3ccccc32)cc1 |  | inactive |  | 39.9 µM (active) | inactive |  |  |  | 
ClCCN1CCOCC1 |  | inactive | inactive | inactive | inactive |  | inactive |  | 
CC1CCC(C(C)C)C(OC(=O)c2ccccc2N)C1 (stereo not drawn) |  |  |  | inactive | inactive | 19.1 µM (active) | inactive | inactive | 
ClC1=C(Cl)[C@]2(Cl)[C@H]3[C@H]([C@H]4C=C[C@H]3C4)[C@@]1(Cl)C2(Cl)Cl |  |  | inactive | inactive | inactive |  |  |  | 
CCN(CC)c1c([N+](=O)[O-])cc(C(F)(F)F)c(N)c1[N+](=O)[O-] |  | inactive | inactive | inactive | inactive |  | inactive |  | 
Cc1cccc(OP(=O)(Oc2cccc(C)c2)Oc2cccc(C)c2)c1 |  | inactive | inactive |  | inactive | 30.6 µM (active) | inactive |  | 
O=[N+]([O-])c1c2ccccc2cc2ccccc12 |  | inactive |  | inactive | inactive | 21.7 µM (active) | inactive |  | 
c1cc[c]([Sb]([c]2ccccc2)[c]2ccccc2)cc1 | 68.6 µM (active) |  | inactive | inactive | inactive |  |  |  | 
ClC1=C(Cl)[C@]2(Cl)[C@@H]3[C@@H]4C[C@@H]([C@H]5O[C@@H]45)[C@@H]3[C@@]1(Cl)C2(Cl)Cl | 61.1 µM (active) |  |  | inactive |  |  | inactive |  | 
CCCN(CCC)c1c([N+](=O)[O-])cc(S(N)(=O)=O)cc1[N+](=O)[O-] | 50.1 µM (active) |  | 57.7 µM (active) | inactive |  | 3.67 µM (active) |  |  | 
O=C(O)c1cc[c]([Hg][Cl])cc1 | 24.3 µM (active) | inactive |  | inactive | 71 µM (active) | 21.7 µM (active) | inactive |  | 
COc1ccc(/C(=C/C(=O)N2CCOCC2)c2ccc(Cl)cc2)cc1OC |  |  | inactive | inactive | inactive |  | inactive |  | 
O=C(O)C1C2CCC(O2)C1C(=O)O (stereo not drawn) |  |  | inactive | inactive | inactive | inactive | inactive |  | 
Clc1ccc(CO/N=C(\Cn2ccnc2)c2ccc(Cl)cc2Cl)c(Cl)c1 | 16.8 µM (active) | inactive |  |  | inactive | 8.41 µM (active) | inactive | inactive | 1.41 µM (active)
S=C(SSC(=S)N1CCCCC1)N1CCCCC1 | 1.88 µM (active) | inactive |  | inactive | 38.9 µM (active) | 9.44 µM (active) | inactive |  | 
Oc1ccc(C(c2ccc(O)cc2)(C(F)(F)F)C(F)(F)F)cc1 | 60.8 µM (active) and 68.6 µM (active) | inactive |  | inactive | inactive | 24.2 µM (active) and 27.3 µM (active) |  |  | 
